Results on 97 compounds are retold here after PubChem BioAssay AID1063 (University of Pittsburgh Molecular Library Screening Center, 2008).

About 18,000 (9%) of roughly 200,000 compounds were called active. The full list was thinned out, with actives kept by preference. A number with no mark means an inactive call. Rule as the data show it: active = inhibition above about 50%; inactive = the rest.

The assay in a line: antileishmanial activity against promastigotes – primary screen (AID 1063).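 Also: promastigotes grown with compound for 44 hours at 28 °C.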 The following applies: Leishmania major promastigotes, resazurin fluorescence viability; at 10 µM; stronger effect = higher value.
For `Cc1c(CCOC(=O)c2cc([N+](=O)[O-])ccc2Cl)sc[n+]1CCCCS(=O)(=O)[O-]`, the inhibition was -8.59%. Next, `Oc1c(CN2CCN(c3ccc(F)cc3)CC2)cc(Cl)c2cccnc12`: 100% (active). Regarding `COCCNc1nc2nonc2nc1N1CCCC1c1nccs1` (configuration not stated), the inhibition was -4.44%. Consider `CCCCCCC(=O)Nc1nc(C)c(-c2csc(Nc3cc(Cl)ccc3OC)n2)s1`, for which the inhibition was 56.5% (active). Regarding `Cc1ccc(C)c(-n2ccnc2SCC(N)=O)c1`, the inhibition was -3.12%.

As to `O=C(Nc1cc(-c2nn(CC(=O)N3CCCCC3)c(=O)c3ccccc23)ccc1N1CCOCC1)c1ccc(Cl)cc1`, the inhibition is 0.47%. For `O=C(O)/C=C/c1cn(-c2ccccc2)nc1-c1cccs1`, the inhibition was -2.18%.

In the case of `COc1ccc(CN2CCCC(C(=O)c3ccc(Cl)cc3)C2)cc1Cn1cncn1` (configuration not stated), the inhibition is 32%. With `Nc1ccc(OCC(O)C[n+]2ccc(CCS(=O)(=O)[O-])cc2)cc1` (configuration not stated) the figure was -3.78%.

With `CCCCCCCCC(=O)NCCOc1ccccc1`, the inhibition was -9.39%. Next, `Cc1nc(-c2ccccc2)sc1C(=O)/C=C/N(C)C`: -7.03%; `O=C(NCCCN1CCOCC1)c1cc(-c2ccc(Cl)cc2)on1`: 59.5% (active). Regarding `CCC(Oc1ccccc1)C(=O)NCc1cccnc1` (configuration not stated), the inhibition was 3.42%. With `O=C(N1CCCCC1)N1CCN(C(=O)N2CCCCC2)CC1` the figure was -3.35%; with `O=C(NC1CCCCC1)C1CCCN(S(=O)(=O)c2cccs2)C1` (configuration not stated), -2.02%.

On to `S=C(Nc1cccc(Br)c1)N1CCn2cccc2C1c1cccnc1` (configuration not stated), for which the inhibition is 91.2% (active). Next, `Cc1c(/C=N\NC(=O)c2cc3ccccc3o2)c2ccccc2n1C`: 9.72%. With `CCNC(=O)CC1C(=O)N(c2ccc(OC)cc2)C(=S)N1CCc1ccncc1` (configuration not stated) the figure was -4.31%; with `CN(CCOc1ccc(Br)cc1)CC(=O)Nc1cccc(S(=O)(=O)NC2=NCCC2)c1`, -1.24%. For `COc1ccc2[nH]c(C)c(CCN(Cc3cccs3)C(=S)Nc3ccccc3OC)c2c1`, the inhibition is 66.1% (active). As for `CNC(=O)NC(=O)CSc1nnc(-c2ccc(F)cc2)n1CC1CCCO1` (configuration not stated), the inhibition was -2.36%. With `CC(Sc1nncn1C)C(=O)Nc1cc(C(F)(F)F)ccc1N1CCOCC1` (configuration not stated), the inhibition was -8.57%. Take `CCCNS(=O)(=O)c1ccc2c(c1)CCCN2C(C)=O`: the inhibition was -1.63%.

On to `Cn1cc([N+](=O)[O-])c(C(=O)Nc2cnn(Cc3ccc(F)cc3)c2)n1`, for which the inhibition was 98.6% (active). For `CCCNCc1cc(OCC)c(OCC(=O)Nc2ccccc2)cc1Br`, the inhibition is 33.5%.

For the compound `COc1cccc(OC)c1C(=O)NC(=S)NCc1ccco1`, the inhibition is 0.66%. Next, `CCCN(C(=O)CSc1nnnn1C)c1c(N)n(Cc2ccccc2)c(=O)[nH]c1=O`: -5.81%; `S=C(c1ccc(-c2ccccc2)o1)N1CCCCC1`: 12.2%. Next, `CC(C)(C)C(=O)CN1C2=NCCN2c2ccccc21`: -5.39%; `CCn1cc(C(=O)NCC2CCCO2)c(=O)c2cc(S(=O)(=O)N3CCCCC3)ccc21` (configuration not stated): 10.9%; `CCOC(=O)COc1ccc([N+](=O)[O-])cc1`: 62.2% (active). Next, `O=C(N/N=C1\CCSC1)c1cc(Cl)ccc1O`: 3.97%; `Cc1nn(CC#N)c(=O)n1N(C)c1ncc(C(F)(F)F)cc1Cl`: -6.01%; `O=C(COC(=O)c1c2c(nc3ccccc13)CCCC2)c1ccc(Br)s1`: 96.8% (active).

For `COc1ccc(Cn2nnc3c(=O)[nH]c(C4CCN(C(=O)c5ccccc5Cl)CC4)nc32)cc1`, the inhibition is -0.57%.

Turning to `CCc1n[nH]c(=S)n1/N=C/c1c[nH]c2ccc(Br)cc12`, the inhibition is 11.7%. On to `Oc1ccccc1/C=N/n1c(-c2cccs2)n[nH]c1=S`, for which the inhibition was -8.08%. Next, `Cn1c(=O)c2c(nc(N3CCCCCC3)n2CC(=O)c2ccc(Br)cc2)n(C)c1=O`: -0.4%; `CC(=O)c1ccc(S(=O)(=O)Nc2ccc(C(=O)NCC(c3ccccc3)N(C)C)cc2)cc1` (configuration not stated): 0.26%. For `O=C(CSc1cccc[n+]1[O-])c1ccc(-c2ccccc2)cc1`, the inhibition is -8.44%.

Consider `Cc1cc(C(=O)COC(=O)C2CC2)c(C)n1-c1ccc(F)cc1`, for which the inhibition was -2.35%.

Turning to `CCOC(=O)c1sc2nc(C)nc(Nc3ccc(OC)c(OC)c3)c2c1C`, the inhibition is -0.22%. For the compound `CCSc1nc2c(c(=O)[nH]1)C(c1cccnc1)C(C(=O)OC(C)C)=C(C)N2` (configuration not stated), the inhibition is 56% (active). On to `CC(=O)c1cc(C#N)c(N2CCCCC2)nc1C`, for which the inhibition is -3.09%. Next, `CC(C)n1c(-c2ccncc2)n[nH]c1=S`: -1.76%; `CC1CCCCC1NC(=O)/C(C#N)=C/C=C/c1ccccc1[N+](=O)[O-]` (configuration not stated): 69% (active); `CCCC(=O)N1CCc2[nH]c3ccccc3c2C1`: -2.11%. As for `C/C(=N\Nc1nc(Nc2ccccc2)nc(N2CCOCC2)n1)c1cccs1`, the inhibition is 5.71%.

Turning to `O=S(=O)(NCCc1ccc(F)cc1)c1cccc2cccnc12`, the inhibition was -0.53%. Next, `Clc1ncn(CCOc2ccccc2)c1Cl`: -6.41%. With `COc1ccc(N2CCN(C(=O)C3CCN(S(=O)(=O)c4ccc(C)cc4)CC3)CC2)cc1` the figure was 7.36%; with `OCCCC1CCCCN1Cc1nc(Cc2ccccc2Cl)no1` (configuration not stated), -4.56%; with `COCCNC(=O)C(OC(=O)c1cccs1)c1ccc(F)cc1` (configuration not stated), -3.33%. Next, `CCOc1cc(N2CCOCC2)c(OCC)cc1NC(=O)C1=NN(c2cccc(C)c2)C(=O)CC1`: 13.6%; `CCOC(=O)c1ccccc1NC(=O)CSc1nc2ccccc2c(=O)[nH]1`: 6.6%; `O=C(CCN1CCc2ccccc2C(O)(c2ccccc2)C1)c1ccc2c(c1)OCCO2` (configuration not stated): 95.3% (active). Take `COc1ccc(NC(=O)c2ccccc2[N+](=O)[O-])cc1OC`: the inhibition is 59.4% (active). With `Cc1ccc(NC(=S)NCc2ccccc2Cl)c(C)c1` the figure was 22.1%; with `Nc1c(NCCc2ccccc2)c2ccccc2oc1=O`, -2.7%; with `O=C(CCCN1C(=O)/C(=C/c2ccco2)SC1=S)Nc1ccccc1`, 10.2%. As for `CC(NC(=O)c1cc(-c2ccccc2)on1)c1ccccc1` (configuration not stated), the inhibition is -7.18%. Next, `Cc1ccc(S(=O)(=O)N2CCOCC2)cc1C(=O)OC1CCCCC1=O` (configuration not stated): 1.9%; `Cc1ccc(S(=O)(=O)c2c(N)n(C)c3nc4ccccc4nc23)cc1`: 99.1% (active). Next, `O=C(CCC(=O)NNc1nc2ccccc2c2nc(-c3ccccc3)nn12)NCCCN1CCCC1=O`: 1.2%; `O=C(CCCn1c(=O)c2sccc2n(CC(=O)NCC2CCCO2)c1=O)NCc1ccco1` (configuration not stated): -8.29%. With `O=[N+]([O-])c1ccc(NCCCN2CCOCC2)c(Cl)c1` the figure was 90.3% (active); with `Cc1ccc(-c2nc3c(cnn3-c3ccccc3)c(=O)o2)cc1`, -4.66%. Turning to `COc1ccc(CCN(C(=O)COc2ccccc2)c2nc(-c3ccccc3)cs2)cc1OC`, the inhibition is 52.1% (active). Next, `O=C(CN1CCCCC1)N1c2ccccc2Sc2ccc(C(F)(F)F)cc21`: 92% (active); `CCNS(=O)(=O)c1ccc(NC(=O)Nc2cccc(C(F)(F)F)c2)cc1`: 31.4%; `CCOc1ccc(/C=C(/NC(=O)c2ccccc2)C(=O)NCCC(=O)O)cc1`: -5.96%. With `Cc1ccc(NC(=O)c2ccc(S(=O)(=O)NCC3CCCO3)cc2)cc1C` (configuration not stated) the figure was 12.2%; with `Cc1cccc(NC(=O)c2cccc(C(F)(F)F)c2)c1`, 13.2%; with `COc1cccc(C(=O)Nc2ccc(N3CCCC3)cc2)c1`, 9.5%.

Consider `Cn1c(N)c(C(=O)COC(=O)c2cnc(Cl)c(Cl)c2)c(=O)n(C)c1=O`, for which the inhibition is -4.42%. For the compound `CCOC(=O)N1CCN(S(=O)(=O)c2cc(Br)cc3c2N(C(=O)C2CC2)CC3)CC1`, the inhibition was -13.7%. Regarding `O=C(Nc1ccccc1C(=O)N1CCCCCC1)c1ccccc1Cl`, the inhibition was 4.51%.

Consider `COc1cc(NC(=O)c2cc([N+](=O)[O-])ccc2Br)ccc1NC(=O)c1ccco1`, for which the inhibition was 99% (active).

Turning to `COc1ccc(CCCc2nnc(SCc3nc4ccccc4c(=O)[nH]3)n2C)cc1`, the inhibition is -4.22%. Next, `CCOC(=O)N1CCN(CC(=O)Nc2ccc(F)cc2)CC1`: -5.71%; `CC12CCC(C(=O)N(NC(=O)c3ccccc3O)C1=O)C2(C)C` (configuration not stated): 69.9% (active). With `CCOC(=O)CNC(=O)/C(=C\c1ccc(F)cc1)NC(=O)c1ccccc1` the figure was -2.16%.

Regarding `O=C(NCCCn1ccnc1)Nc1ccc(Cl)cc1Cl`, the inhibition is 0.73%.

For `O=C(Nc1nc2ccc([N+](=O)[O-])cc2s1)c1ccc(S(=O)(=O)N2CCCc3ccccc32)cc1`, the inhibition is 100% (active). Next, `COc1ccc(S(=O)(=O)N2CCOCC2)cc1NC(=O)CSc1ncnc2ccccc12`: 23%; `CC(C)(C)NCc1cc(Br)ccc1OC1CCCC1`: 15.5%; `COC(=O)c1cc2c(ccn2C)n1C`: -2.26%. Next, `Cn1cc(CCC(=O)N2CCCC(C(=O)c3ccc(C(C)(C)C)cc3)C2)cn1` (configuration not stated): -0.59%.

In the case of `Cc1noc(C)c1S(=O)(=O)Nc1ccc(C(=O)N2CCN(c3ccc(F)cc3)CC2)cc1`, the inhibition was 4.11%. Take `CCN(CC)N=Nc1cccc(NC(C)=O)c1`: the inhibition was -3.03%. With `CCOC(=O)N1CCN(CCC(=O)Nc2cc(OC)ccc2OC)CC1` the figure was -3.46%; with `O=C(Nc1nnc(C2CC2)s1)c1ccccn1`, 84.9% (active); with `CCN(C(=O)c1ccc(Br)cc1)c1ccccc1`, 3.92%. For the compound `CCOc1cccc(/C=N/NC(=S)NCCN2CCOCC2)c1O`, the inhibition is 4.68%. In the case of `Cc1ccc(C(=O)Nc2sc(Cc3ccc4c(c3)OCO4)c(C)c2C(N)=O)cc1`, the inhibition was -6.82%. With `O=C(NCc1ccncc1)NC12CC3CC(CC(C3)C1)C2` the figure was 1.04%; with `C=CCC1(CC=C)CCCN1C(=O)CC1C(=O)NCCN1Cc1ccccc1OC` (configuration not stated), 2.2%.
